Experimental findings from PubChem BioAssay (Tox21) are described below.

The nature of assay [1]: Nuclear factor erythroid 2-related factor 2/antioxidant responsive element (Nrf2/ARE) small molecule agonists: qHTS cell viability counter screen in human keratinocytes (AID 1919968; active = well fitted curve in the direction sought with a large enough effect in the repeat runs; an effect the other way counts as inactive or inconclusive; also: nearly all actives have a fitted effect of over 55% in size; also: potency is read from the fitted curve at half-maximal effect). In a few lines:
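Parallel cytotoxicity read: KeratinoSens HaCaT cells, compound treatment 23 h, viability by CellTiter-Fluor fluorescence 1 h post-reagent.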
On the technique in general: qHTS replaces the single test concentration by a dilution series.

Assay [2] concerns the target Gonadotropin-releasing hormone receptor (Homo sapiens) (UniProt P30968). The assay can be described thus: Human gonadotropin-releasing hormone receptor (GnRHR) small molecule agonists, calcium flux assay in GnRHR-HEK293 cells (AID 1920063). Also: nearly all actives have a fitted effect of over 35% in size. In a few lines: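 Calcium flux, agonist mode, human GnRHR stably integrated in HEK293; dye 1 h at 37 C before compound; Ex/Em=480/540 kinetic read, 3 min; 15 concentrations, triplicate.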

The target in assay [3] is KiSS-1 receptor (Homo sapiens) (UniProt Q969F8). The experiment in a line: Human kisspeptin (KISS1R) small molecule agonists, calcium flux assay in KISS1R-HEK293 cells (AID 1920064; active = well fitted curve in the direction sought with a large enough effect in the repeat runs; an effect the other way counts as inactive or inconclusive). Put shortly:
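Triplicate 15-concentration series were applied to dye-loaded human KISS1R HEK293 cells, and agonist-evoked calcium fluorescence was captured for 3 min.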
Background: A change in cytosolic calcium serves as a functional read-out for many receptors and channels.

Assay [4] is described as follows: p53 small molecule agonists, cell-based qHTS assay with human liver microsomes: qHTS cell viability counter screen (AID 1963579). Also: nearly all actives have a fitted effect of over 45% in size. Also: potency is read from the fitted curve at half-maximal effect. In a few lines:
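p53RE-bla cells (4,000/well) were pre-incubated 5 h at 37 C, then given compounds in DMSO plus human liver microsomes (0.5 mg/mL final) and NADPH (0.5 mg/mL final) for 16 h at 37 C. Viability was read by CellTiter-Glo luminescence.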

A short description of assay [5]: p53 small molecule agonists, cell-based qHTS assay with rat liver microsomes: qHTS cell viability counter screen (AID 1963580). Also: nearly all actives have a fitted effect of over 45% in size. In a few lines:
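After the beta-lactamase ratio was read, CellTiter-Glo was added to the same wells and luminescence measured at 30 min; cells had been treated 16 h at 37 C with compounds, rat liver microsomes and NADPH (0.5 mg/mL final each).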

Assay [6] is described as follows: p53 small molecule agonists, cell-based qHTS assay: qHTS cell viability counter screen (AID 1963581). Also: nearly all actives have a fitted effect of over 45% in size. Put shortly:
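Multiplexed with the reporter read, a CellTiter-Glo step (30 min, room temperature) gauges ATP-based viability of HCT-116 p53RE-bla cells after 16 h compound incubation at 37 C.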

Assay [7] addresses 5-hydroxytryptamine receptor 2A (Homo sapiens) (UniProt P28223). The experiment in a line: 5-hydroxytryptamine receptor 2A (HTR2A) small molecule agonists, cell-based qHTS assay (AID 1963587). Also: nearly all actives have a fitted effect of over 30% in size. Put shortly:
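CHO cells stably expressing human HTR2A, plated 18 h, loaded with calcium dye 1 h at 37 C. Agonist mode: compounds added and intracellular calcium fluorescence recorded kinetically for 2 min at 1 sec intervals.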

In assay [8] the target is Muscarinic acetylcholine receptor M1 (Homo sapiens) (UniProt P11229). The assay can be described thus: Cholinergic receptor muscarinic 1 (CHRM1) small molecule agonists, cell-based qHTS assay (AID 1963589). Also: nearly all actives have a fitted effect of over 35% in size. Put shortly: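 qHTS, 15-point titration, 3 independent runs: compounds pin-transferred onto dye-loaded CHRM1-CHO cells (human M1), calcium fluorescence followed every second to detect agonism.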

Assay [9] is described as follows: cAMP Responsive Elements (CRE) small molecule agonists, cell-based qHTS assay (AID 1963590). Put shortly: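 Quantitative HTS for CRE agonists: HEK 293T CRE-bla cells, overnight plating, 3 h compound incubation at 37 C/5% CO2, then 2 h room-temperature LiveBLAzer B/G FRET substrate loading.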
Assay [10] is described as follows: cAMP Responsive Elements (CRE) small molecule antagonists, cell-based qHTS assay (AID 1963591; active = well fitted inhibition curve with a large enough effect in the signal ratio in the repeat runs, not every such curve was filed as active; the % refers to the signal ratio). In a few lines: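 Fluorescence intensity from cleaved LiveBLAzer B/G substrate (2 h, room temperature) quantified CRE-bla activity in HEK 293T cells exposed 3 h to compound with 0.25 uM final NKH477.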
Assay [11] concerns the target Beta-2 adrenergic receptor (Homo sapiens) (UniProt P07550). The experiment in a line: Adrenergic beta2 receptor (ADRB2) small molecule antagonists, cell-based qHTS assay (AID 1963592). Also: nearly all actives have a fitted effect of over 50% in size. Also: potency is read from the fitted curve at half-maximal effect. Put shortly:
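Assay format: CHO-ADRB2 cells, 18-20hr seeding at 37C/5% CO2, then compound plus 1nM isoproterenol agonist mix for 0.5hr RT. Homogeneous time-resolved fluorescence cAMP detection after 1hr, expressed as 665/615 nm ratio.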

Assay [12] concerns the target D(2) dopamine receptor (Homo sapiens) (UniProt P14416). The experiment in a line: Dopamine D2 receptor (DRD2) small molecule agonists, cell-based qHTS assay (AID 1963594). Also: nearly all actives have a fitted effect of over 35% in size. Put shortly:
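HEK293 cells stably expressing human DRD2, pre-treated with PDE inhibitor Ro20-1724 (0.1 mM final) and compound 10 min at room temperature, then stimulated with NKH477 (200nM […]) for 30 min. cAMP read by HTRF (665/620 nm).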

The target is the same in assay [13]. The assay can be described thus: Dopamine D2 receptor (DRD2) small molecule antagonists, cell-based qHTS assay (AID 1963595; active = well fitted inhibition curve with a large enough effect in the signal ratio in the repeat runs, with a control signal flat; the % refers to the signal ratio). Put shortly: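 HEK293 cells stably expressing DRD2, preincubated with 0.1 mM Ro20-1724 and compounds 10 min, were stimulated with 200 nM NKH477 plus 12 nM quinpirole for 30 min at room temperature; cAMP measured by HTRF (665/620 nm).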

Assay [14] is described as follows: p53 small molecule agonists, cell-based qHTS assay with rat liver microsomes (AID 1963578). In a few lines: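 p53RE-bla cells were exposed to compounds together with rat liver microsomes (0.5 mg/mL final) and NADPH (0.5 mg/mL final) for 16 h at 37 C, then read by LiveBLAzer beta-lactamase fluorescence after 2 h at room temperature.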
Assay [15] can be described thus: p53 small molecule agonists, cell-based qHTS assay (AID 1963582; active = well fitted activation curve with a large enough effect in the signal ratio in the repeat runs, not every such curve was filed as active; the % refers to the signal ratio). Put shortly:
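Beta-lactamase reporter cells (p53RE-bla) treated with compounds for 16 h at 37 C; FRET substrate, 2 h, room temperature; fluorescence intensity.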

The target in assay [16] is 5-hydroxytryptamine receptor 2A (Homo sapiens) (UniProt P28223). The assay can be described thus: 5-hydroxytryptamine receptor 2A (HTR2A) small molecule antagonists, cell-based qHTS assay (AID 1963586). Also: nearly all actives have a fitted effect of over 45% in size. Also: potency is read from the fitted curve at half-maximal effect. Put shortly: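 CHO cells stably expressing human HTR2A were plated for 18 h at 37 C, then loaded with calcium dye for 1 h. Compounds were preincubated 5 min at room temperature before DOI (4 nM solution) was added. Kinetic fluorescence was read for 3 min.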

Assay [17] concerns the target Muscarinic acetylcholine receptor M1 (Homo sapiens) (UniProt P11229). The experiment in a line: Cholinergic receptor muscarinic 1 (CHRM1) small molecule antagonists, cell-based qHTS assay (AID 1963588). Also: nearly all actives have a fitted effect of over 40% in size. Also: potency is read from the fitted curve at half-maximal effect. Put shortly: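 Compounds were tested at 15 concentrations in three independent runs. Dye-loaded CHRM1-CHO cells were exposed 5 min at room temperature before stimulation by acetylcholine added at 50nM. Intracellular calcium was read kinetically on FDSS for 3 min.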

The target in assay [18] is Beta-2 adrenergic receptor (Homo sapiens) (UniProt P07550). The experiment in a line: Adrenergic beta2 receptor (ADRB2) small molecule agonists, cell-based qHTS assay (AID 1963593).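 Also: CHO cells stably overexpressing human ADRB2.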 In a few lines: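 CHO cells stably over-expressing ADRB2 were plated overnight at 37C, then dosed with compounds plus a stimulation mix containing 100uM IBMX and 25uM Ro-20-1724 for 0.5hr at room temperature. cAMP was measured by HTRF competition, 1hr.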

Assay [19] in a line: G protein-coupled receptor (GPCR) small molecule agonists, calcium flux assay: HEK293 wild type cell line counter screen (AID 1920065). Put shortly:
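Non-specific calcium responders were flagged by adding DMSO-dissolved compounds to dye-loaded cells and reading 480/540 nm fluorescence each second for 3 min; ATP served as positive control.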

The nature of assay [20]: p53 small molecule agonists, cell-based qHTS assay with human liver microsomes (AID 1963577). Put shortly: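 p53RE-bla reporter cells were pre-incubated 5 h at 37 C, then treated with compounds plus human liver microsomes (0.5 mg/mL final) and NADPH (0.5 mg/mL final) for 16 h at 37 C. Beta-lactamase activity was read by LiveBLAzer fluorescence after 2 h at room temperature.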

Unmarked numbers belong to inactive results. Inconclusive results are not listed. The source made the active and inactive calls. Unless noted, calls follow the shape of the full dose curve.

KiSS-1 receptor (Homo sapiens), sequence (Q969F8 whole entry, looked up): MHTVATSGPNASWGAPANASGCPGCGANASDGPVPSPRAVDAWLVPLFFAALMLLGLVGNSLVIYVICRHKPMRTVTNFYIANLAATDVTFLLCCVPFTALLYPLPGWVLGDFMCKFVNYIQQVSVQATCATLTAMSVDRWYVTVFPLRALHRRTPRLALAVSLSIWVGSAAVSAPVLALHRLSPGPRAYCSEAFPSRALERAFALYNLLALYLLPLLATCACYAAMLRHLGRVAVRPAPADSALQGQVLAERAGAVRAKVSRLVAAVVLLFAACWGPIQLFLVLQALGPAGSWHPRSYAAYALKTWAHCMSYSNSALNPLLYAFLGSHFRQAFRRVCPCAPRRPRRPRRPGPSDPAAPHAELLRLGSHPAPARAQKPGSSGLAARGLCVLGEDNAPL
Muscarinic acetylcholine receptor M1 (Homo sapiens), sequence (P11229 whole entry, looked up): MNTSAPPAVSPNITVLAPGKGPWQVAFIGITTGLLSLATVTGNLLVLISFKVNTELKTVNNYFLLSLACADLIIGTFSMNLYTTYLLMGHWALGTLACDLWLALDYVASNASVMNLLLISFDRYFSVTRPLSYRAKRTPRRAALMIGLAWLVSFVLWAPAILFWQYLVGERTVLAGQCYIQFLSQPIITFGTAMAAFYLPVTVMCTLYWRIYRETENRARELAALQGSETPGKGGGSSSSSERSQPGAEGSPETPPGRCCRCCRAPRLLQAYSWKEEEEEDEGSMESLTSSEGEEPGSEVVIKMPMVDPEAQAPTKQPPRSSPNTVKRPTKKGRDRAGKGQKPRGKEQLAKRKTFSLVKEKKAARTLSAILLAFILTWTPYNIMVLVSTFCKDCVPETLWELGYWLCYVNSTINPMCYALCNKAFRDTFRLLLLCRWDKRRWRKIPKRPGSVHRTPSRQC
D(2) dopamine receptor (Homo sapiens), sequence (P14416 whole entry, looked up): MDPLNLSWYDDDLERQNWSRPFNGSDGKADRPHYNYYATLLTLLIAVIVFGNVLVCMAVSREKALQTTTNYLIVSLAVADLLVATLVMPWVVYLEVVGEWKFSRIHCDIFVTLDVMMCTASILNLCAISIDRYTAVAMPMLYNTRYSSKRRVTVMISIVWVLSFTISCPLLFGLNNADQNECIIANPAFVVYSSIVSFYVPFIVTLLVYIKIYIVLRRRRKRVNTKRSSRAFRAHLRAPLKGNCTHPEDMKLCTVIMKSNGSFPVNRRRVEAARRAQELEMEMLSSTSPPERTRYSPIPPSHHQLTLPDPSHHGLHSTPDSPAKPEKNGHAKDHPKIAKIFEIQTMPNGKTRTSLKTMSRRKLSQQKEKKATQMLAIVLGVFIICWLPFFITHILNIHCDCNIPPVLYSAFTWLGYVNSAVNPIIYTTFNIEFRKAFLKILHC
Gonadotropin-releasing hormone receptor (Homo sapiens), sequence (P30968 whole entry, looked up): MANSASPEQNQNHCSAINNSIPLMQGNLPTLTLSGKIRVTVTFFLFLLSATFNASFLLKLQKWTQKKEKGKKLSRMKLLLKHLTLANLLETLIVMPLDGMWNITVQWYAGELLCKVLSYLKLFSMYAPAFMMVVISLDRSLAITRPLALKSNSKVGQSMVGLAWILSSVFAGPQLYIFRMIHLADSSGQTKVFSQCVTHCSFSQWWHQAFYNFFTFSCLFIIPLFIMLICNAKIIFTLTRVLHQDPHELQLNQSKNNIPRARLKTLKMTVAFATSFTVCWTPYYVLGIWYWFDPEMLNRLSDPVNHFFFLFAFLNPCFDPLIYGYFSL
Beta-2 adrenergic receptor (Homo sapiens), sequence (P07550 whole entry, looked up): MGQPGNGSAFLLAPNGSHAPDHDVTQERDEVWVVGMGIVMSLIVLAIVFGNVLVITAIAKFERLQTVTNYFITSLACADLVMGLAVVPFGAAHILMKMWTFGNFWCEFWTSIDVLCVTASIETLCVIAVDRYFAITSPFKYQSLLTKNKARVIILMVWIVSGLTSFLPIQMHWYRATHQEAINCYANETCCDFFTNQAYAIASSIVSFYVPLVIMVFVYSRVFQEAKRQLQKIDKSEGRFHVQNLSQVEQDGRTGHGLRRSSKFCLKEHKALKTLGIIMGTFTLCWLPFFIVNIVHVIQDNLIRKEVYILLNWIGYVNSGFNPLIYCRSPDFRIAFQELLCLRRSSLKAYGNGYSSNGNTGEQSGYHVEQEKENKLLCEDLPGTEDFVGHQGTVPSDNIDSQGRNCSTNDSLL
5-hydroxytryptamine receptor 2A (Homo sapiens), sequence (P28223 whole entry, looked up): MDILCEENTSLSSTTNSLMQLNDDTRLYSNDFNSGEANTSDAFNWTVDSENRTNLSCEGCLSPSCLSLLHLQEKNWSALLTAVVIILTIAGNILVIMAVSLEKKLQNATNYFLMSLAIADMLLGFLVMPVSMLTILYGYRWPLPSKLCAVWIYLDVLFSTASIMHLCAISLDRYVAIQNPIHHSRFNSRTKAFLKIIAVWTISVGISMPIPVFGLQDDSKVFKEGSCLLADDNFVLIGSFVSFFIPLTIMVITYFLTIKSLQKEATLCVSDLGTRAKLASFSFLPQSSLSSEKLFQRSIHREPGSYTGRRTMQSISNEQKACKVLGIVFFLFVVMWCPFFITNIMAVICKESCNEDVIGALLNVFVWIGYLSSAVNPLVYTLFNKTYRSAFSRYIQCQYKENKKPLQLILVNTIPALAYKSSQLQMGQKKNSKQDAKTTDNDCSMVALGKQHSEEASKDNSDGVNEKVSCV

On to `Oc1cccc(Nc2ccccc2)c1`, for which the Potency result in assay [1], in assay [2], in [3], in [4], in assay [5] and in assay [6] was “inactive” throughout. Further, the Potency result in [7], in assay [8], in assay [9], in assay [10], in assay [11] and in assay [12] was “inactive” each time. Besides, in [13], the Potency entry is “inactive”.

On to `CC(C)(c1ccccc1)c1ccccc1`, for which the Potency entry in [1], in assay [2], in assay [3], in assay [14], in assay [4] and in [5] was “inactive” throughout. Further, the Potency result in [6], in [15], in assay [16], in assay [8], in assay [9] and in assay [10] was “inactive” each time. The Potency entry in assay [11], in assay [18] and in assay [12] was “inactive” in each case. The Potency in assay [17] is 1.1 µM (active).

`C=C(C)C(=O)OCCCCCCCCCC`: the Potency entry in assay [1], in assay [2], in assay [3], in assay [19], in [5] and in assay [16] was “inactive” throughout. Further, the Potency result in assay [7], in assay [8], in assay [9], in assay [10], in assay [18] and in [12] was “inactive” throughout. Besides, the Potency result in assay [13] was “inactive”. In addition, the Potency in assay [17] is 42.4 µM (active).

As to `CCOc1ccc2c(c1)C(C)CC(C)(C)N2` (configuration not stated), the Potency entry in [1], in assay [2], in assay [3], in assay [19], in assay [6] and in assay [16] was “inactive” throughout. Also, the Potency result in [7], in assay [8], in assay [9], in [11], in [12] and in [13] was “inactive” each time.

Turning to `COC(=O)c1cc(Cl)cc(Cl)c1`, the Potency result in assay [1], in assay [2], in assay [3], in assay [19], in [5] and in assay [6] was “inactive” in each case. The Potency result in [16], in assay [7], in [17], in assay [8], in [10] and in assay [11] was “inactive” each time. Further, in assay [13], the Potency result is “inactive”.

As to `O=C(O)c1cc(Br)c(O)c(Br)c1`, the Potency entry in assay [1], in assay [2], in assay [3], in [19], in assay [16] and in [7] was “inactive” in each case. The Potency result in assay [17], in assay [8], in assay [9], in assay [10], in assay [11] and in assay [18] was “inactive” throughout. The Potency entry in assay [12] and in [13] was “inactive” each time.

As for `CC(=O)/C(C)=C/C1C(C)=CCCC1(C)C` (configuration not stated), the Potency result in [1], in assay [2], in assay [3], in assay [19], in [5] and in assay [6] was “inactive” each time. Also, the Potency entry in assay [15], in [16], in assay [7], in assay [17], in [8] and in assay [9] was “inactive” throughout. Besides, the Potency entry in assay [10], in assay [11], in assay [12] and in assay [13] was “inactive” each time.

Consider `Brc1ccccc1-c1ccccc1`, for which the Potency entry in [1], in [2], in [3], in [4], in assay [5] and in [17] was “inactive” each time. Also, the Potency entry in assay [8], in assay [9], in assay [10], in assay [11] and in assay [13] was “inactive” each time. Also, the Potency in assay [16] was 17.8 µM (active).

Take `O=C(Nc1cccc(C(F)(F)F)c1)c1cc(Br)cc(Br)c1O`: the Potency was 7.7 µM (active) in assay [1], 9.13 µM (active) in assay [4] and 61.1 µM (active) in assay [11]. Moreover, the Potency entry in assay [2], in assay [3], in assay [20], in assay [14], in [16] and in [7] was “inactive” throughout. For the same compound, the Potency result in assay [8], in [12] and in assay [13] was “inactive” in each case.
